Assay results: PubChem BioAssay (NCATS)
Inconclusive results are not listed. The source made the active and inactive calls. Calls come from the whole dose curve; as a rule, active = well fitted curve in the direction sought with a large enough effect; inconclusive = small, poorly fitted or top-dose-only effect, or another doubt; inactive = no such curve, though single readings can be large; an effect the other way counts as inactive or inconclusive.

What was measured:
[1] = system: NIH3T3; experiment: qHTS assay to identify novel small-molecules to repurpose for Merkel cell carcinoma treatment (AID 1296009); conditions: MCC and control cell lines, CellTiter-Glo viability, 72 h; at 44.8 µM (top of the series) unless noted; note: nearly all actives have a fitted effect of over 60% in size
Summary of the method: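 qHTS format: cells treated with library compounds in DMSO across 8 (NPC) or 11 (MIPE) concentrations. Readout after 72 hr at 37 degree celsius was CellTiter-Glo luminescence.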

[2] = system: C33A; experiment: Primary qHTS to identify gynecologic anti-cancer compounds using libraries of approved drugs and bioactive compounds (AID 1345084); conditions: Gynecologic cancer cell panel viability, ATPlite luminescence, 48 h; series mostly up to 57.5 µM; note: nearly all actives have a fitted effect of over 55% in size
Summary of the method: (§1)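 Five-concentration response, 48 h; readout is ATP-driven luciferase luminescence.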

[3] = system: CAOV3; experiment: as above; conditions: Gynecologic cancer cell panel viability, ATPlite luminescence, 48 h; series mostly up to 57.5 µM
Summary of the method: as §1

[4] = system: CASKI; experiment: as above; conditions: Gynecologic cancer cell panel viability, ATPlite luminescence, 48 h; series mostly up to 57.5 µM
Summary of the method: as §1

[5] = system: Es-2; experiment: as above; conditions: Gynecologic cancer cell panel viability, ATPlite luminescence, 48 h; series mostly up to 57.5 µM
Summary of the method: as §1

[6] = system: HeLa; experiment: as above; conditions: Gynecologic cancer cell panel viability, ATPlite luminescence, 48 h; series mostly up to 57.5 µM
Summary of the method: as §1

[7] = system: Hek293T; experiment: as above; conditions: Gynecologic cancer cell panel viability, ATPlite luminescence, 48 h, control line for the selectivity index; series mostly up to 57.5 µM
Summary of the method: as §1

Measured: Potency

CC1=CC(=O)CC(C)(CO[C@@H]2O[C@H](CO)[C@@H](O)[C@H](O)[C@H]2O)C1(O)/C=C/C(C)=C/C(=O)O (stereo not given in full)
inactive: [1] inactive [at 17.4 µM] | [2] | [3] | [4] | [5] | [6] | [7]

C=C1C(OC(C)=O)C(=O)C2C(C)(C)C(OC(C)=O)CCC2(C)C1CC(OC(C)=O)/C(C)=C/COC(C)=O (stereo not given)
inactive: [1] inactive [at 17.4 µM] | [2] | [3] | [4] | [5] | [6] | [7]

CC(=O)c1c(C)cc(O)cc1O[C@@H]1O[C@H](CO)[C@@H](O)[C@H](O)[C@H]1O
inactive: all assays above

C/C=C/C1=CC2=C(CO1)C(=O)[C@](C)(O)[C@H](OC(=O)c1c(O)cc(OC)c(O)c1C)C2
inactive: [1] inactive [at 17.4 µM] | [2] | [3] | [4] | [5] | [6] | [7]

C=C(C(=O)O)[C@@H]1CC=C2CCC[C@H](C)[C@@]2(C)C1
inactive: all assays above

C=C[C@H]1[C@H](O[C@@H]2O[C@H](CO[C@@H]3OC[C@](O)(CO)[C@H]3O)[C@@H](O)[C@H](O)[C@H]2O)OC=C2C(=O)OCC[C@H]21
inactive: [1] inactive [at 17.4 µM] | [2] | [3] | [4] | [5] | [6] | [7]

C/C(=C\CCC(C(=O)O)C1CCC2(C)C3=C(CCC12C)C1(C)CCC(=O)C(C)(C)C1CC3)C(=O)O (stereo not given)
inactive: [1] inactive [at 17.4 µM] | [2] | [3] | [4] | [5] | [6] | [7]

O=C(NN1CCCCC1)c1nn(-c2ccc(Cl)cc2Cl)c(-c2ccc(C#Cc3ccc(C(F)(F)F)cc3)s2)c1CNS(=O)(=O)N1CCCC1
inactive: all assays above

COC1=CC(=O)O[C@@H](/C=C/c2ccccc2)[C@@H]1O
inactive: all assays above

C=C1C[C@]23C[C@H]1CC[C@H]2[C@@]12C=C[C@H](O)[C@@](C)(C(=O)O1)[C@H]2[C@@H]3C(=O)O
inactive: all assays above

COc1cc(/C=C/C(=O)OC2CC(C)=C(C(=O)O)/C2=C/CO[C@@H]2O[C@H](CO)[C@@H](O)[C@H](O)[C@H]2O)ccc1O (stereo not given in full)
inactive: [1] inactive [at 17.4 µM] | [2] | [3] | [4] | [5] | [6] | [7]

CN1C(=O)N[C@@H](Cc2c[nH]c3c(Cl)cccc23)C1=O
inactive: all assays above

COc1ccccc1[C@@H]1C2=C(CC(C)(C)CC2=O)Nc2n[nH]c(C(F)(F)F)c21
inactive: all assays above

COC1C2=C(COC2=O)C2(C)CCCC(C)(CO)C2C1OC(=O)c1ccccc1 (stereo not given)
inactive: [1] inactive [at 17.4 µM] | [2] | [3] | [4] | [5] | [6] | [7]

O=C(O[C@H]1[C@@H]2C=CO[C@@H](O[C@@H]3O[C@H](CO)[C@@H](O)[C@H](O)[C@H]3O)[C@@H]2[C@@]2(CO)O[C@@H]12)c1ccc(O)c(O)c1
inactive: [1] inactive [at 17.4 µM] | [2] | [3] | [4] | [5] | [6] | [7]

CC(C)=CCc1ccc(Oc2c(O)cc(C)cc2CO)c(C(=O)O)c1O
inactive: all assays above

C=C[C@H]1[C@H](O[C@@H]2O[C@H](CO)[C@@H](O)[C@H](O)[C@H]2O)OC=C2C(=O)OCC[C@]21O
inactive: all assays above

C=C1C[C@@]23CC[C@@H]4[C@](C)(C(=O)O)CCC[C@@]4(C)C2=CC[C@H]1C3
inactive: all assays above

CC1(C)CC2C(O)C3=C(CC(C)(O)C2C1)C(=O)OC3O (stereo not given)
inactive: all assays above

COc1ccc(C(=O)O[C@H]2CC(C)=CC[C@@]3(C)[C@@H](OC(C)=O)C[C@@](O)(C(C)C)[C@H]23)cc1
inactive: [1] inactive [at 17.4 µM] | [2] | [3] | [4] | [5] | [6] | [7]
